Where “and” joins values, the source holds several entries; their conditions need not be identical. Equal entries are not always repeated. Values without a mark were called inactive. Inconclusive results are not listed. Calls of active or inactive are those of the source. For most assays here, calls follow the shape of the dose curve; as a rule, active = well fitted curve in the direction sought with a large enough effect; inconclusive = small, poorly fitted or top-dose-only effect, or another doubt; inactive = no such curve, though single readings can be large; an effect the other way counts as inactive or inconclusive.

For orientation: AC50 means the concentration giving half of the maximal activity seen.

One assay is described as follows: qHTS assay for small molecule agonists of the antioxidant response element (ARE) signaling pathway measured by Nrf2-dependant transcriptional activity - cell viability counter screen (AID 720653; active = well fitted curve in the direction sought with a large enough effect in the repeat runs; an effect the other way counts as inactive or inconclusive; also: potency is read from the fitted curve at half-maximal effect; as to max response: % is scaled to controls: 0 for no effect and ±100 for the full control effect). The note with it: ARE-bla HepG2 viability, CellTiter-Glo ATP luminescence, 16 h; max response: hits give low values. The method, boiled down: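 Cytotoxicity counter screen: intracellular ATP quantified by CellTiter-Glo luminescence in the same ARE-bla HepG2 plates, after 16 h compound exposure and a 2 h beta-lactamase substrate step.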
In general terms: Quantitative high-throughput screening tests each substance at several concentrations.
For the compound `Nc1c(Cl)c(Cl)c(Cl)c(Cl)c1Cl`, the max response is 1.83%.
Still for that read-out and setting: as for `O=S(=O)(O)C(F)(F)C(F)(F)C(F)(F)C(F)(F)F`, the figure is -3.1% and 4.61%.
For `CC(=O)[O][Hg][c]1ccccc1`, the Potency is 35.5 µM (active) and 14.1 µM (active).
As to `Nc1cccc2c(N)cccc12`, the max response is -13.9%.
For the compound `CCCCOC(=O)c1ccccc1C(=O)OCc1ccccc1`, the max response was -1.29% and -2.62%.

Another assay in a line: qHTS Assay for Identifying Gametocytocidal Compounds (AID 743244). Also: potency is read from the fitted curve at half-maximal effect.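 As to max response: % is scaled to controls: 0 for no effect and ±100 for the full control effect; actives lower the fluorescent signal which means gametocytes are killed.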 The note with it: P. falciparum 3D7 stage III-V gametocytes, alamarBlue, 72 h; max response: hits give low values. The method, boiled down: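 Stage III–V gametocytes of P. falciparum 3D7 were seeded at 20,000 cells/well onto pre-dispensed compounds. After 72 h, 37 °C, 5% CO2, alamarBlue was added for another 24 h.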
Regarding `Nc1c(Cl)c(Cl)c(Cl)c(Cl)c1Cl`, the max response is 4.37%.
Same read-out and setting: with `O=S(=O)(O)C(F)(F)C(F)(F)C(F)(F)C(F)(F)F` the figure was -9.45%.
For the compound `CC(=O)[O][Hg][c]1ccccc1`, the Potency is 1.12 µM (active).
The same measure, in the same setting: as for `Nc1cccc2c(N)cccc12`, the figure is 25.1 µM (active).
For the compound `CCCCOC(=O)c1ccccc1C(=O)OCc1ccccc1`, the max response was 13.2%.

A further assay is described as follows: qHTS assay for cell viability of HEK293 cells (AID 743288). Also: nearly all actives have a fitted effect of over 50% in size. Also: potency is read from the fitted curve at half-maximal effect. As to max response: % is scaled to controls: 0 for no effect and ±100 for the full control effect. The note with it: ATP luminescence (CellTiter-Glo), 18 h; max response: hits give low values. Summed up: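 After 18 h compound exposure at 37 C, parental HEK293 cells (2,000/well) are lysed with CellTiter-Glo and luminescence is read following 30 min at room temperature.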
On to `Nc1c(Cl)c(Cl)c(Cl)c(Cl)c1Cl`, for which the max response is -4.75%.
For the compound `O=S(=O)(O)C(F)(F)C(F)(F)C(F)(F)C(F)(F)F`, the max response was -11.1% and -18%.
As for `CC(=O)[O][Hg][c]1ccccc1`, the Potency is 7.08 µM (active) and 22.4 µM (active).
Take `CCCN(CCC)c1c([N+](=O)[O-])cc(S(N)(=O)=O)cc1[N+](=O)[O-]`: the max response was -4.88%.
The same measure, in the same setting: with `CCCCOC(=O)c1ccccc1C(=O)OCc1ccccc1` the figure was -13.6% and -13.5%.

The next assay can be described thus: qHTS assay for cell viability of the p53RE-bla HCT-116 cell line (AID 743292). Also: nearly all actives have a fitted effect of over 55% in size. Also: potency is read from the fitted curve at half-maximal effect. The note with it: p53RE-bla HCT-116 viability, ATP luminescence, 16 h; series mostly up to 95 µM. Summed up:
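ATP-based luminescent viability (CellTiter-Glo, 30 min RT) after 16 h compound treatment at 37 C of p53RE-bla HCT-116 cells, seeded at 4,000 cells/well and rested 5 h before dosing.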
For `Nc1c(Cl)c(Cl)c(Cl)c(Cl)c1Cl`, the Potency result was “inactive”.
In the case of `O=S(=O)(O)C(F)(F)C(F)(F)C(F)(F)C(F)(F)F`, the Potency result is “inactive”.
The same measure, in the same setting: with `CC(=O)[O][Hg][c]1ccccc1` the figure was 8.91 µM (active) and 10 µM (active); with `CCCN(CCC)c1c([N+](=O)[O-])cc(S(N)(=O)=O)cc1[N+](=O)[O-]`, “inactive”; with `CCCCOC(=O)c1ccccc1C(=O)OCc1ccccc1`, “inactive”.

Assay in the next assay: not given
As to conditions: Ebola virus entry assay, ratio channel.
`Nc1c(Cl)c(Cl)c(Cl)c(Cl)c1Cl`: the outcome was inactive.
Take `O=S(=O)(O)C(F)(F)C(F)(F)C(F)(F)C(F)(F)F`: the outcome was inactive.
Still for that read-out and setting: as for `Nc1nc2ccc([N+](=O)[O-])cc2s1`, the entry is “inactive”.
As to `CC(=O)[O][Hg][c]1ccccc1`, the AC50 was 4.47 µM (active).
For the compound `CN(C)c1ccc(N=NS(=O)(=O)O)cc1`, the result was inactive.
Take `Nc1cccc2c(N)cccc12`: the result was inactive.
For the compound `CCCN(CCC)c1c([N+](=O)[O-])cc(S(N)(=O)=O)cc1[N+](=O)[O-]`, the half-maximal activity concentration (AC50) was 8.91 µM (active).
Regarding `CCCCOC(=O)c1ccccc1C(=O)OCc1ccccc1`, the result was inactive.

Source of the values: PubChem BioAssay (NCATS).
